Reference: PubChem BioAssay AID624354 (Sanford-Burnham Center for Chemical Genomics, 2012)
About 3,800 (1.1%) of roughly 360,000 compounds were called active. The entries come from a sample that favours actives as a whole. Values without a mark were called inactive.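 The calls were made as follows: active = compounds causing at least 50% loss of cell viability in the single-dose screen, relative to plate controls; inactive = the rest.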

Assay: TRAIL-exposed caspase-8 expressing cell killing – NB7+C8 cells, ATPlite luminescence, TRAIL sensitizer project, primary screen (AID 624354)
Details: at 10 µM, hits give high values

Row | SMILES | inhibition (viability loss, TRAIL sensitization)
1 | O=C(Nc1ccc(NC(=O)c2cccs2)cn1)c1ccco1 | 63% (active)
2 | O=C(Nc1ccc(Cl)cc1)c1cccc(OC(=S)N2CCOCC2)c1 | 12.3%
3 | O=C(Nc1nnc(Cc2ccc(Cl)cc2)s1)c1cccnc1 | 2.47%
4 | COc1ccc(NC(=O)CN2C(=O)COc3ccc(S(=O)(=O)N4CCOCC4)cc32)cc1 | 4.01%
5 | COc1ccc(CCN2CNc3c(c(=O)n(C)c(=O)n3C)C2)cc1OC | 7.29%
6 | O=C1c2ccccc2C(c2nc3ccccc3[nH]2)N1c1ccccc1 (configuration not stated) | -17.6%
7 | Cc1cc(C)cc(NC(=O)CSc2ccccc2)c1 | -3.71%
8 | Cc1ccc(C(=O)COC(=O)c2cccc(N3C(=O)c4c(C)nc5ccccc5c4C3=O)c2)cc1C | 60.1% (active)
9 | CCOc1ccc2nc(N(CCCN(C)C)C(=O)c3ccc(C(=O)c4ccccc4)cc3)sc2c1 | 84.6% (active)
10 | O=C(CN1CCN(C/C=C/c2ccccc2)CC1)Nc1ccc(F)cc1F | 8.21%
11 | CC(C)(C)OC(=O)C[C@H]1C/C=C\C[C@@H](CC(=O)N[C@H](CO)Cc2ccccc2)C(=O)NC[C@@H](c2ccccc2)OC1=O | -2.43%
12 | Cc1ccccc1S(=O)(=O)N1[C@@H](c2cccc(Cl)c2)C(C(=O)O)=CC[C@H]1c1ccc(Cl)cc1 | 15.5%
13 | CS(=O)(=O)N(CC(=O)N1CCN(c2ccc(F)cc2)CC1)C1CCCCC1 | -11.1%
14 | CCOc1ccc2nc(N3CCCN(C(=O)Nc4ccccc4C)CC3)c(C#N)cc2c1 | 4.35%
15 | CCn1c(NC(=O)c2nn(C)cc2Br)nc2ccccc21 | 16.9%
16 | Cc1nc(Cl)c2oc3ccccc3c2n1 | 69.6% (active)
17 | CCC(=O)N(Cc1cc2ccccc2[nH]c1=O)c1ccc(OC)cc1 | -1.03%
18 | O=C(CCl)N(Cc1cccc([N+](=O)[O-])c1)c1cccc(Cl)c1 | 92.3% (active)
19 | COC(=O)c1ccccc1N=Nc1c(C)[nH][nH]c1=O | -4%
20 | CCCn1c(C)cc(C(=O)COC(=O)c2c(C)nn(-c3ccccc3)c2C)c1C | 1.44%
21 | COc1cc(SC)ccc1C(=O)Nc1cc(C)ccn1 | 67.3% (active)
22 | CC1(C)CC(N2CCN(C(c3ccccc3)c3ccccc3)CC2)=CC(=[N+]2CCCCC2)C1 | 53.6% (active)
23 | O=C(/C=C/c1ccc2c(c1)OCCO2)c1ccc(O)cc1 | 58.1% (active)
24 | CCC(C)C(NC(=O)C1CCC(=O)N1C(=O)OCc1ccccc1)C(=O)NC(C(=O)N1CCCC1C(N)=O)C(C)CC (configuration not stated) | 1.84%

Row | SMILES | inhibition (viability loss, TRAIL sensitization)
25 | Cc1nc(NC(=O)c2ccc3c(c2)OCCO3)ccc1Br | 21.7%
26 | Cn1c(CC(=O)NNC(=O)c2ccccc2F)nc2ccccc21 | 11.4%
27 | Cn1c(N)c(C(=O)COC(=O)/C=C/c2ccc(OC(F)F)cc2)c(=O)n(C)c1=O | -6.75%
28 | O=c1oc(/C=C/c2ccccc2)nc2ccccc12 | 77.8% (active)
29 | Cc1cccc(CC2(O)C(=O)Nc3ccccc32)n1 (configuration not stated) | -8.54%
30 | O=C(O)CC(SCC(=O)Nc1ccc(Br)cc1)C(=O)O (configuration not stated) | -3.72%
31 | CCN(C(=O)COc1cccnc1[N+](=O)[O-])C1CCS(=O)(=O)C1 (configuration not stated) | -20.2%
32 | CCCCN(C(=O)C1=NN(c2cc(C)ccc2C)C(=O)CC1)c1c(N)n(CCC)c(=O)[nH]c1=O | -7.09%
33 | COc1cccc2c1OCC(C(=O)NCc1ccc(Cl)cc1Cl)=C2 | 12.2%
34 | Cc1cccc(NS(=O)(=O)c2ccc(C)c(C(=O)NCc3cccnc3)c2)c1 | -5.47%
35 | CC(C)NC(=O)CSc1nnc(COc2ccccc2Cl)o1 | 11.2%
36 | CCOC(=O)C1=C(C)NC(C)=C(C(=O)OCC)C1C1=COCCO1 | -19.1%
37 | O=C(/C=C/c1ccc([N+](=O)[O-])o1)NNC(=O)c1ccc(F)cc1 | 32.1%
38 | COc1ccc(/C=N/NC(=O)C(C)N(c2ccc(OC)cc2)S(C)(=O)=O)cc1 (configuration not stated) | -5.4%
39 | O=C(COC(=O)c1c(Cl)cccc1Cl)Nc1cccc(S(=O)(=O)NC2=NCCCCC2)c1 | -2%
40 | CN1OC[C@@H]2CN(C(=O)c3ccc(-c4ccccc4)cc3)[C@H](c3ccc(-c4cccc(F)c4)cc3)C[C@@H]21 | -16.6%
41 | COc1cc(SC)ccc1C(=O)Nc1nc(C)cs1 | 92.9% (active)
42 | COc1ccc(C(N)c2csc(NC(=O)Nc3cccc(C(F)(F)F)c3)n2)cc1 (configuration not stated) | 25.4%
43 | Cc1ccc2cccc(OCCCOc3ccccc3CO)c2n1 | -4.7%
44 | c1c2c(cc3sc(N4CCCCC4)nc13)OCCO2 | 76.5% (active)
45 | Cn1c(-c2ccc(C(=O)c3ccccc3)s2)nc2ccccc21 | 66.6% (active)
46 | COc1ccc(-n2nnnc2SCC(=O)c2ccc(OC)c(OC)c2)cc1 | -16.3%
47 | Brc1ccc(-c2csc(N/N=C/c3cccnc3)n2)cc1 | 2.52%
